Numbering of substitutions follows the chain as printed.
Tests used:
Experiment in all cases: yeast three-hybrid, YBZ-1, SC-Leu-His + 0.5 mM 3-AT, 4 days
Conditions in all cases: tags: N-Gal4 AD-HA kept; label: inside an RPR1-promoter hybrid RNA with tandem MS2 sites; ssRNA
PUM1 PUF domain R5-KFR = PUM1 PUF domain R5-KFR (Homo sapiens, UniProt Q14671 828-1176, C1007K;R1008F;Q1011R)
Summary of the method: (§1)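 Sequencing with Illumina followed PCR amplification of the repeat regions from transformants grown four days on SC-Leu (input) or SC-Leu-His + 0.5 mM 3-AT (selection). The transformants were strain YBZ-1 with a LexA–MS2 coat fusion and a HIS3 reporter, carrying Pumilio-1 PUF domain libraries and matching RNA elements. The interaction score is the log change in variant frequency from input to selection, computed in log2 with a pseudocount of 1 for absent variants.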

PUM1 PUF domain R6-PFE = target: T1, PUM1 PUF domain R6-PFE (Homo sapiens, UniProt Q14671 828-1176, N1043P;Y1044F;Q1047E)
T1 sequence: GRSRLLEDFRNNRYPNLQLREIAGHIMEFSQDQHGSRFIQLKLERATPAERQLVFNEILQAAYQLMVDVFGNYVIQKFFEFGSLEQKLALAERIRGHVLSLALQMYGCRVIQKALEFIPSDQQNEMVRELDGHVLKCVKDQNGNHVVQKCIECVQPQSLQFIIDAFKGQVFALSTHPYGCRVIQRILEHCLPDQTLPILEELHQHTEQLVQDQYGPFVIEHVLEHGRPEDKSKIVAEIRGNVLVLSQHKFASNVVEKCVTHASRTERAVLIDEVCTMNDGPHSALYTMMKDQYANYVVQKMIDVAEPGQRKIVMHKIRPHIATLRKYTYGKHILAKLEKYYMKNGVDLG
Summary of the method: as §1

PUM1 PUF domain R5-DYD = PUM1 PUF domain R5-DYD (Homo sapiens, UniProt Q14671 828-1176, C1007D;R1008Y;Q1011D)
Summary of the method: as §1

PUM1 PUF domain R4-SNA = PUM1 PUF domain R4-SNA (Homo sapiens, UniProt Q14671 828-1176, N971S;H972N;Q975A)
Summary of the method: as §1

PUM1 PUF domain R6-FWG = target: T2, PUM1 PUF domain R6-FWG (Homo sapiens, UniProt Q14671 828-1176, N1043F;Y1044W;Q1047G)
T2 sequence: T1 sequence with P216F, F217W, E220G
Summary of the method: as §1

PUM1 PUF domain R7-KCQ = PUM1 PUF domain R7-KCQ (Homo sapiens, UniProt Q14671 828-1176, S1079K;N1080C;E1083Q)
Summary of the method: as §1

PUM1 PUF domain R7-ENS = PUM1 PUF domain R7-ENS (Homo sapiens, UniProt Q14671 828-1176, S1079E;E1083S)
Summary of the method: as §1

PUM1 PUF domain R5-KSI = PUM1 PUF domain R5-KSI (Homo sapiens, UniProt Q14671 828-1176, C1007K;R1008S;Q1011I)
Summary of the method: as §1

PUM1 PUF domain R4-QFL = PUM1 PUF domain R4-QFL (Homo sapiens, UniProt Q14671 828-1176, N971Q;H972F;Q975L)
Summary of the method: as §1

PUM1 PUF domain R3-WWD = PUM1 PUF domain R3-WWD (Homo sapiens, UniProt Q14671 828-1176, C935W;R936W;Q939D)
Summary of the method: as §1

Sequence: GGCUAGAACUAGUGGAUCCCCCGGCGCCCGGCGGCUCGAGCCCGGGUAAGUGUUAAUAGUCUGCAUGCCGCCGGGCGCCAUGCCUGCAGGUCGACUCUAGAAAACAUG
- binding signal (PUM1 PUF domain R5-KFR): 4.62 log2 enrichment (interaction score)

Sequence: GGCUAGAACUAGUGGAUCCCCCGGCGCCCGGCGGCUCGAGCCCGGGUAAGUGGAAAUAGUCUGCAUGCCGCCGGGCGCCAUGCCUGCAGGUCGACUCUAGAAAACAUG
- binding signal (PUM1 PUF domain R6-PFE): 2.11 log2 enrichment (interaction score)

Sequence: GGCUAGAACUAGUGGAUCCCCCGGCGCCCGGCGGCUCGAGCCCGGGUAAGUGUAAAUAGUCUGCAUGCCGCCGGGCGCCAUGCCUGCAGGUCGACUCUAGAAAACAUG
- binding signal (PUM1 PUF domain R5-KFR): 4.71 log2 enrichment (interaction score)
- binding signal (PUM1 PUF domain R5-DYD): 1.97 log2 enrichment (interaction score)
- binding signal (PUM1 PUF domain R4-SNA): 1.52 log2 enrichment (interaction score)
- binding signal (PUM1 PUF domain R6-FWG): 3.61 log2 enrichment (interaction score)

Sequence: GGCUAGAACUAGUGGAUCCCCCGGCGCCCGGCGGCUCGAGCCCGGGUAAGUGUACAUAGUCUGCAUGCCGCCGGGCGCCAUGCCUGCAGGUCGACUCUAGAAAACAUG
- binding signal (PUM1 PUF domain R4-SNA): 3.14 log2 enrichment (interaction score)

Sequence: GGCUAGAACUAGUGGAUCCCCCGGCGCCCGGCGGCUCGAGCCCGGGUAAGUUUAAAUAGUCUGCAUGCCGCCGGGCGCCAUGCCUGCAGGUCGACUCUAGAAAACAUG
- binding signal (PUM1 PUF domain R7-KCQ): 2.98 log2 enrichment (interaction score)
- binding signal (PUM1 PUF domain R7-ENS): 4.45 log2 enrichment (interaction score)

Sequence: GGCUAGAACUAGUGGAUCCCCCGGCGCCCGGCGGCUCGAGCCCGGGUAAGUGUCAAUAGUCUGCAUGCCGCCGGGCGCCAUGCCUGCAGGUCGACUCUAGAAAACAUG
- binding signal (PUM1 PUF domain R5-KSI): 3.85 log2 enrichment (interaction score)
- binding signal (PUM1 PUF domain R5-KFR): 5.4 log2 enrichment (interaction score)
- binding signal (PUM1 PUF domain R5-DYD): 5.78 log2 enrichment (interaction score)

Sequence: GGCUAGAACUAGUGGAUCCCCCGGCGCCCGGCGGCUCGAGCCCGGGUAAGUGUAUAUAGUCUGCAUGCCGCCGGGCGCCAUGCCUGCAGGUCGACUCUAGAAAACAUG
- binding signal (PUM1 PUF domain R4-QFL): 4.92 log2 enrichment (interaction score)
- binding signal (PUM1 PUF domain R4-SNA): 4.15 log2 enrichment (interaction score)

Sequence: GGCUAGAACUAGUGGAUCCCCCGGCGCCCGGCGGCUCGAGCCCGGGUAAGUGUAAGUAGUCUGCAUGCCGCCGGGCGCCAUGCCUGCAGGUCGACUCUAGAAAACAUG
- binding signal (PUM1 PUF domain R3-WWD): 5.41 log2 enrichment (interaction score)

Sequence: GGCUAGAACUAGUGGAUCCCCCGGCGCCCGGCGGCUCGAGCCCGGGUAAGUCUAAAUAGUCUGCAUGCCGCCGGGCGCCAUGCCUGCAGGUCGACUCUAGAAAACAUG
- binding signal (PUM1 PUF domain R7-KCQ): 4.46 log2 enrichment (interaction score)

Sequence: GGCUAGAACUAGUGGAUCCCCCGGCGCCCGGCGGCUCGAGCCCGGGUAAGUGAAAAUAGUCUGCAUGCCGCCGGGCGCCAUGCCUGCAGGUCGACUCUAGAAAACAUG
- binding signal (PUM1 PUF domain R6-FWG): 2.45 log2 enrichment (interaction score)

From article PMC8384837, “Expanding the binding specificity for RNA recognition by a PUF domain”
